“And” between values parts separate entries of the source, which are not always exact repeats. Equal entries are not always repeated. Out of some 16,000 compounds screened, about 5,700 (36%) were called active. Not shown: some 24% with an inconclusive outcome. Calls come from the whole dose curve; as a rule, active = well fitted curve in the direction sought with a large enough effect; inconclusive = small, poorly fitted or top-dose-only effect, or effect the other way; inactive = no such curve, though single readings can be large or run the other way. The list shows a part of the results.
biological target: Cytochrome P450 1A2 (Homo sapiens) (UniProt P05177); assay: Cytochrome panel assay with activity outcomes; conditions: recombinant CYP, pro-luciferin dealkylation, luminescence, p450-cyp1a2; series mostly up to 57.1 µM
Sequence (P05177 whole entry, looked up): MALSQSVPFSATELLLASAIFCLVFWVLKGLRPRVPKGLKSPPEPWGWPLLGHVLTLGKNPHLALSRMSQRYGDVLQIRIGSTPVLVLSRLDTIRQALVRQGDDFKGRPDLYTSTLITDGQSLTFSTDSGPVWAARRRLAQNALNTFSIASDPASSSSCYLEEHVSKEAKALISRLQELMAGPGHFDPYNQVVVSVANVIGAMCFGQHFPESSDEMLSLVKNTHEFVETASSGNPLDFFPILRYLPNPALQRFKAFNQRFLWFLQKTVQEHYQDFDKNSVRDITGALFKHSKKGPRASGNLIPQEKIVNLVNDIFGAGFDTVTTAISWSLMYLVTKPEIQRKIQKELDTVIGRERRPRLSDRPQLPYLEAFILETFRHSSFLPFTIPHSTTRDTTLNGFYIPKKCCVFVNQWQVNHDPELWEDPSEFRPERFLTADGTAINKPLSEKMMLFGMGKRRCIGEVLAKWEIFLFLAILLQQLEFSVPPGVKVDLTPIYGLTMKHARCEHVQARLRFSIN
% is set by controls: 0 for no effect and ±100 for the full control effect.

Compound | AC50 | activity, negative = inhibition
C=CCn1c(SCc2ccc(C(=O)Nc3ccccc3)cc2)nnc1-c1ccccc1 | 14100 nM (active) | –
COc1ccc(C(=O)NC(=S)NC(C)C)cc1Br | 3160 nM (active) | –
CC(C)n1nnnc1SCC(=O)c1ccc2c(c1)OCCO2 | 5010 nM (active) | –
c1cncc(CNc2nc(-c3ccoc3)nc3ccccc23)c1 | 398 nM (active) | –
CNc1nc(-c2ccccc2OC)nc2ccccc12 | 398 nM (active) | –
COCCNc1nc(-c2cccc(OC)c2)nc2ccccc12 | 200 nM (active) | –
Cn1c(CN2CCCCC2)nc2cc(NC(=O)c3ccc(Cl)cc3)ccc21 | inactive | –
O=C(Nc1ccc(F)cc1Cl)c1ccc2c(=O)n3c(nc2c1)CCCCC3 | 5010 nM (active) | –
CC(C)(Oc1ccc([C@@H]2CC2(Cl)Cl)cc1)C(=O)O | inactive | –
Cn1c(CNS(=O)(=O)c2ccc(Cl)cc2)n[nH]c1=S | inactive | –
COc1cc(/C=C(\C#N)C(N)=O)cc(CSc2nc3ccccc3s2)c1O | 1260 nM (active) | –
Cc1cc2c(nc1C)CCCN2C[C@H](O)CN1CCCc2nc(-c3ccc(Br)cc3)ccc21 | – | 3.9% [at 11.4 µM] (inactive) and 2.86% [at 11.4 µM] (inactive)
CC(=O)O[C@]1(C(C)=O)CC[C@@H]2[C@@H]3C=C(C)C4=CC(=O)CC[C@@]4(C)[C@H]3CC[C@]21C | inactive | –
CCCCNC(=O)NS(=O)(=O)c1ccc(C(=O)OC(C)C)o1 | inactive | –
COC(=O)[C@@]1(Cc2ccccc2)[C@H]2c3cc(C(=O)N4CCCC4)n(CCc4ccccn4)c3C[C@H]2CN1C(=O)c1ccccc1 | inactive | –
Cn1c(CNS(=O)(=O)c2ccc(F)cc2)n[nH]c1=S | inactive | –
C=C1CC[C@H](O)C/C1=C/C=C1\CCC[C@]2(C)[C@H]1CC[C@H]2[C@@H](C)/C=C\[C@@H](C)C(C)C | inactive | –
Cc1[nH]c(=O)c(C(=O)/C=C/c2ccccc2F)c2c1CCCC2 | 11200 nM (active) | –
CCOC(=O)N1CCN(C(=O)c2ccc3nc(SCc4ccc(F)cc4)n(C)c3c2)CC1 | inactive | –
CC[C@](N)(C(=O)O)C(C)C | – | -14.6% [at 11.4 µM] (inactive)
O=C(Cc1cccc2ccccc12)N/N=C/c1ccc(Sc2nc3ccccc3s2)o1 | inactive | –
CN(C)CC[C@H](c1ccc(Br)cc1)c1ccccn1 | inactive | –
CCC1CC2CC(NC(C)=O)C1C2 (stereo not given) | inactive | –
CS(=O)(=O)Nc1cccc(-c2ccc3ncnc(N4CCOCC4)c3c2)c1 | 12600 nM (active) | –
CCOC(=O)c1sc(=S)n(-c2cccc(C(F)(F)F)c2)c1SC | 562 nM (active) | –
CC(C)(C)NC(=O)CN(Cc1cccs1)C(=O)CCC(=O)Nc1nccs1 | inactive | –
CN(C)Cc1ccccc1-c1nc(NCc2ccccc2)c2ccccc2n1 | 1260 nM (active) | –
COc1cccc(-c2noc(-c3cccnc3)n2)c1 | 2820 nM (active) | –

Compound | AC50 | activity, negative = inhibition
O=C(Cn1ccnc1[N+](=O)[O-])NCCO | inactive | –
COCC(=O)N1CCC[C@@]2(CCN(Cc3ccccc3)C2)C1 | inactive | –
C=CC[C@@H]1C=C[C@H](O/N=C(\C)CCN2CCCCc3nc(C)c(C)cc32)[C@H](CO)O1 | – | -6.73% [at 11.4 µM] (inactive)
O=C(O)/C(=C\c1ccc(O)cc1)c1cccc2ccccc12 | – | -10.8% [at 11.4 µM] (inactive)
O=C(NNS(=O)(=O)c1ccc(Cl)cc1)C1CCN(Cc2ccccc2)CC1 | inactive | –
COc1ccc(CNc2ncncc2-c2ccc(N(C)C)cc2)c(OC)c1 | 631 nM (active) | –
COc1cccc(-c2ccc3ncnc(NCc4cccnc4)c3c2)c1 | 251 nM (active) | –
CO[C@@H]1COC(=O)[C@H](CCSC)NC(=O)C/C=C\[C@@H](C)COC(=O)[C@@H]2CCCN2C(=O)C/C=C\[C@H]1C | – | 7.24% [at 11.4 µM] (inactive)
CC(=O)Oc1ccc(C(c2ccc(OC(C)=O)cc2)c2ccccn2)cc1 | inactive | –
COc1ccc(Nc2nc(N3CCCCC3)c3ccccc3n2)cc1 | 1780 nM (active) | –
O=C(c1csnn1)N1CCC2(CC1)CCN(c1ccncc1)CC2 | inactive | –
N[C@@H](Cc1cc(CP(=O)(O)O)cc(-c2ccccc2Cl)c1)C(=O)O | inactive | –
CN(C)S(=O)(=O)Oc1cccc(C(=O)Nc2ccccc2Cl)c1 | 2000 nM (active) | –
O=C(COc1ccc2ccccc2c1)Nc1ccc(Cc2ccncc2)cc1 | 112 nM (active) | –
O=C(O)CCNc1ccccc1C(=O)O | – | -11.9% [at 11.4 µM] (inactive)
COc1ccc(C2C(C(=O)N3CCN(C)CC3)c3ccccc3C(=O)N2C2CCCCC2)cc1 (stereo not given) | inactive | –
Nc1ccccc1Nc1ccccc1 | 25100 nM (active) | –
CC(C)(C)n1nc2c(c1NC(=O)c1ccc(S(=O)(=O)N3CCCCC3)cc1)CS(=O)C2 (stereo not given) | inactive | –
CCCC(=O)N=C1SC2CS(=O)(=O)CC2N1c1ccc(CC)cc1 (stereo not given) | inactive | –
CO/N=C\[C@@H](C)[C@H](OCc1ccccc1)C(C)C | – | -4.31% [at 11.4 µM] (inactive)
Cc1cccc(NC(=S)NC(=O)CCc2ccccc2)c1 | 6310 nM (active) | –
CO[C@@H]1COC(=O)CCC[C@@H](C)[C@H](OC)COC(=O)CCC[C@H]1C | – | 5.33% [at 11.4 µM] (inactive)
COc1cccc(C(=O)Nc2cc(C(F)(F)F)ccc2Cl)c1 | 2510 nM (active) | –
O=C(CC1C(=O)NCCN1C(=S)Nc1ccccc1)Nc1ccc2c(c1)OCCO2 (stereo not given) | inactive | –
O=C(Nc1ccccc1)N1CCC2(CC1)CCN(C(=O)c1cnccn1)CC2 | inactive | –
CC(=O)OC[C@@H]1O[C@@H](O/N=C2/C[C@@H](O)[C@@H](O)[C@@H]3[C@@H]4C(=O)N(C(C)(C)C)C(=O)[C@H]4CC[C@H]23)[C@H](OC(C)=O)[C@H](OC(C)=O)[C@@H]1OC(C)=O | – | -2.28% [at 11.4 µM] (inactive)
COCCn1c(=O)c(-c2cccs2)nc2cncnc21 | 3160 nM (active) | –
